# In PMC7862700, “An all-to-all approach to the identification of sequence-specific readers for epigenetic DNA modifications on cytosine”:
# Legend:
# Test in all cases: DAPPL (digital affinity profiling via proximity ligation, sequencing); 10 mM Tris-HCl pH 7.5, 50 mM NaCl, 1 mM DTT, 4% glycerol, room temperature, 30 min; GST-TFs on glutathione beads, 16-mer random dsDNA library, 0.1% formaldehyde crosslink after washing; high values mean tight binding
# [1] = molecular target: T1, FLI1 (Homo sapiens, UniProt Q01543 1-452); settings: protein: recombinant; tags: N-terminal GST; dsDNA, one strand shown
# T1 sequence: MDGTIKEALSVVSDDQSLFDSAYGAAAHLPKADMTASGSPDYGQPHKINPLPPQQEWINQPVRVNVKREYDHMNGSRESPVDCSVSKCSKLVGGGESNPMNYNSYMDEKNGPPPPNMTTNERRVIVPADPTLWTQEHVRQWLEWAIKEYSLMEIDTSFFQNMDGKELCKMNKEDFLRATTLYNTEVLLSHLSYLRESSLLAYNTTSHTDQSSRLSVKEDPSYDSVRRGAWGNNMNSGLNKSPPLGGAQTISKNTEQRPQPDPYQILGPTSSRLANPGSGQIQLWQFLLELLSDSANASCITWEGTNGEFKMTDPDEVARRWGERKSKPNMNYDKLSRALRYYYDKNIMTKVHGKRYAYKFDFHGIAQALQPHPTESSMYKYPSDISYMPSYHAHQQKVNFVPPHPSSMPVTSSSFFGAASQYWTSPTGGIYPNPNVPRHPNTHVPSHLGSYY
# Summary of the method: (§1)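 Human transcription factors fused to GST were expressed in yeast, captured on glutathione beads, given DNA barcodes and pooled with a GST-only negative control. Pools were incubated with 200 nmole of a 16-mer random double-stranded DNA library in Tris/NaCl/DTT/glycerol buffer at room temperature for 30 min. They were then washed, crosslinked with 0.1% formaldehyde, proximity-ligated (BsaI/T4 ligase, 1 h, 37 °C), PCR-amplified and sequenced on an Illumina NextSeq500. Binding signal is each 6-mer's read frequency for a factor divided by its frequency for the GST control.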
# [2] = molecular target: T2, ELK1 (Homo sapiens, UniProt P19419 1-428); settings: protein: recombinant; tags: N-terminal GST; dsDNA, one strand shown
# T2 sequence: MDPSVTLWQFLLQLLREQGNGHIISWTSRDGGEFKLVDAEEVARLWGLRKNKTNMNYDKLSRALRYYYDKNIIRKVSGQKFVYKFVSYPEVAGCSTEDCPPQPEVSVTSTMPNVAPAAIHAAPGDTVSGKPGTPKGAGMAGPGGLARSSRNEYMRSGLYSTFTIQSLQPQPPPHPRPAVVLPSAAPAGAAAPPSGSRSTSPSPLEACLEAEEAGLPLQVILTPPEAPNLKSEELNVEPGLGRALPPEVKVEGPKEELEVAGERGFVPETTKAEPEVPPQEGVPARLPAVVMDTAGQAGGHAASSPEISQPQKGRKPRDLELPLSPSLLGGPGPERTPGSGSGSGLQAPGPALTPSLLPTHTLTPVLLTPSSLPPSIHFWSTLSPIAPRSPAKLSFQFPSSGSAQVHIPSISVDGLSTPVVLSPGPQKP
# Summary of the method: as §1
# [3] = molecular target: T3, GABPA (Homo sapiens, UniProt Q06546 1-454); settings: protein: recombinant; tags: N-terminal GST; dsDNA, one strand shown
# T3 sequence: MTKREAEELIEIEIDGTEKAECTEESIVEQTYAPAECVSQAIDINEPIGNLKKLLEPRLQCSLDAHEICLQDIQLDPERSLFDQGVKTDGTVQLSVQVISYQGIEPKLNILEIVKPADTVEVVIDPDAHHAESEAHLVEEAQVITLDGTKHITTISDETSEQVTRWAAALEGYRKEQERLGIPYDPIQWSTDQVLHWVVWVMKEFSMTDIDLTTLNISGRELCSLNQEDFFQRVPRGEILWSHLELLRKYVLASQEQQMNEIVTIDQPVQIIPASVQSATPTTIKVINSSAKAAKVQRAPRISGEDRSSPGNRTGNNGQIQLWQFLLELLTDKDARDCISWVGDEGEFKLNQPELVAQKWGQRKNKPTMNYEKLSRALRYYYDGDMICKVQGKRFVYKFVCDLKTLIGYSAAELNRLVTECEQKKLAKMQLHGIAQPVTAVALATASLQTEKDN
# Summary of the method: as §1
# [4] = molecular target: T4, ERG (Homo sapiens, UniProt P11308 1-479); settings: protein: recombinant; tags: N-terminal GST; dsDNA, one strand shown
# T4 sequence: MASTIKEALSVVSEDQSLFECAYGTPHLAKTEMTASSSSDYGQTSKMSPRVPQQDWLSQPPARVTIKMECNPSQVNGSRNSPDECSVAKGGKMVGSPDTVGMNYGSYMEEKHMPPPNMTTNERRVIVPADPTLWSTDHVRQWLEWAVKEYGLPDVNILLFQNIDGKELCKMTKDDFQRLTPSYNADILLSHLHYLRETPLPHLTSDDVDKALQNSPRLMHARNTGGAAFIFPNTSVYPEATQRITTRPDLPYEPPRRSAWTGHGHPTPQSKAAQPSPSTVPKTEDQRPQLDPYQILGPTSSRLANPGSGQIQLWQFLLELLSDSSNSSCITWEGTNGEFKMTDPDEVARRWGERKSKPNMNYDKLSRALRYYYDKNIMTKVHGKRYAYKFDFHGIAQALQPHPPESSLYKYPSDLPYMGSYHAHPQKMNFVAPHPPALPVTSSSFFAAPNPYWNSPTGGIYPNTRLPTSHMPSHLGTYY
# Summary of the method: as §1
# [5] = molecular target: ELF1 (Homo sapiens, UniProt P32519 1-619); settings: protein: recombinant; tags: N-terminal GST; dsDNA, one strand shown
# Summary of the method: as §1
# [6] = molecular target: T5, EHF (Homo sapiens, UniProt Q9NZC4 1-300); settings: protein: recombinant; tags: N-terminal GST; dsDNA, one strand shown
# T5 sequence: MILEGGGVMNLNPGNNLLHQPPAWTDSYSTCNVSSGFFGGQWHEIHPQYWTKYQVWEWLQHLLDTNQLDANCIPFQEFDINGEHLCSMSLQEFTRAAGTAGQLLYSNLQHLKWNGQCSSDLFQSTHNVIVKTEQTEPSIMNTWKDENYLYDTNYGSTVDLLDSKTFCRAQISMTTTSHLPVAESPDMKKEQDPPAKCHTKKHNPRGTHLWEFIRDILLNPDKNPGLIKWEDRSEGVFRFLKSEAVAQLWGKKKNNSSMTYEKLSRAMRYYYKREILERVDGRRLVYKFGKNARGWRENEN
# Summary of the method: as §1
# [7] = molecular target: SPI1 (Homo sapiens, UniProt P17947 1-270); settings: protein: recombinant; tags: N-terminal GST; dsDNA, one strand shown
# Summary of the method: as §1
# [8] = molecular target: SPIB (Homo sapiens, UniProt Q01892 1-262); settings: protein: recombinant; tags: N-terminal GST; dsDNA, one strand shown
# Summary of the method: as §1
# [9] = molecular target: T6, ELK3 (Homo sapiens, UniProt P41970 1-407); settings: protein: recombinant; tags: N-terminal GST; dsDNA, one strand shown
# T6 sequence: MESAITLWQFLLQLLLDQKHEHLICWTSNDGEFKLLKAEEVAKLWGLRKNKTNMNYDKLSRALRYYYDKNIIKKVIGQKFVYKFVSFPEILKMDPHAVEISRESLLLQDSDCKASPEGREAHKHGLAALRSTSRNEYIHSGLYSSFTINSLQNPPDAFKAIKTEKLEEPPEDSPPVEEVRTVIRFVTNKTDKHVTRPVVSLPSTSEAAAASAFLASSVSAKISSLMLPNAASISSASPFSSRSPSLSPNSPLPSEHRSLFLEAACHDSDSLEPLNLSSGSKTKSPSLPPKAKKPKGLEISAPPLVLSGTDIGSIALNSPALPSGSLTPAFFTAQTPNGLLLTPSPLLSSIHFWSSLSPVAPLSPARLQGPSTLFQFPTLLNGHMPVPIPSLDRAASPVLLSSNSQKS
# Summary of the method: as §1
# [10] = molecular target: T7, FEV (Homo sapiens, UniProt Q99581 1-238); settings: protein: recombinant; tags: N-terminal GST; dsDNA, one strand shown
# T7 sequence: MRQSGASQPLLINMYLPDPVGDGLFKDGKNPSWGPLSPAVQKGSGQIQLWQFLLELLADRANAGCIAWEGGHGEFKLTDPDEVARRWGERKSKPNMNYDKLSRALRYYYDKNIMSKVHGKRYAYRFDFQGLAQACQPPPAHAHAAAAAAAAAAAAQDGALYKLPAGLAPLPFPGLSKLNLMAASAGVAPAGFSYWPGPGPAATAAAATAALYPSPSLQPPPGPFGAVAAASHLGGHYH
# Summary of the method: as §1
# [11] = molecular target: ETV5 (Homo sapiens, UniProt P41161 1-510); settings: protein: recombinant; tags: N-terminal GST; dsDNA, one strand shown
# Summary of the method: as §1
# [12] = molecular target: HSF1 (Homo sapiens, UniProt Q00613 1-529); settings: protein: recombinant; tags: N-terminal GST; chain copies: 3; dsDNA, one strand shown
# Summary of the method: as §1
# [13] = molecular target: T8, SPIC (Homo sapiens, UniProt Q8N5J4 1-248); settings: protein: recombinant; tags: N-terminal GST; dsDNA, one strand shown
# T8 sequence: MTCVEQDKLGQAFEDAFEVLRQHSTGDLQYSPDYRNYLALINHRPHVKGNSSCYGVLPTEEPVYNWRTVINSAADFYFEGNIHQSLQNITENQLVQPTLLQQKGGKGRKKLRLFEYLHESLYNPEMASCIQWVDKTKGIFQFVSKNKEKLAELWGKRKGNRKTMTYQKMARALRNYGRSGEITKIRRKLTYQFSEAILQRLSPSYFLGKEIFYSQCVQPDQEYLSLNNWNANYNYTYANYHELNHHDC
# Summary of the method: as §1
# [14] = molecular target: ELF4 (Homo sapiens, UniProt Q99607 1-663); settings: protein: recombinant; tags: N-terminal GST; dsDNA, one strand shown
# Summary of the method: as §1
# [15] = molecular target: T9, ELK4 (Homo sapiens, UniProt P28324-2 1-405); settings: protein: recombinant; tags: N-terminal GST; dsDNA, one strand shown
# T9 sequence: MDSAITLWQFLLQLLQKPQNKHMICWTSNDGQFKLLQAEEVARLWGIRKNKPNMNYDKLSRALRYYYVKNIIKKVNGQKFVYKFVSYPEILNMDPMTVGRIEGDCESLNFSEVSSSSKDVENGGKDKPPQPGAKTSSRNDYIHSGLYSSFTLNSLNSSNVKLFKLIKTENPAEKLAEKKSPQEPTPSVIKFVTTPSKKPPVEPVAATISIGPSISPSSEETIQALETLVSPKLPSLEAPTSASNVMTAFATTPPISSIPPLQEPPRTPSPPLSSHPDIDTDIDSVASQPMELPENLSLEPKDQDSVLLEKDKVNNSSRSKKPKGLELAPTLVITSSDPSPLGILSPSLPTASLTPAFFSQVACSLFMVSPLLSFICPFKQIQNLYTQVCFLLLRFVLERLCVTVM
# Summary of the method: as §1
# [16] = molecular target: T10, ETV2 (Homo sapiens, UniProt O00321 1-342); settings: protein: recombinant; tags: N-terminal GST; dsDNA, one strand shown
# T10 sequence: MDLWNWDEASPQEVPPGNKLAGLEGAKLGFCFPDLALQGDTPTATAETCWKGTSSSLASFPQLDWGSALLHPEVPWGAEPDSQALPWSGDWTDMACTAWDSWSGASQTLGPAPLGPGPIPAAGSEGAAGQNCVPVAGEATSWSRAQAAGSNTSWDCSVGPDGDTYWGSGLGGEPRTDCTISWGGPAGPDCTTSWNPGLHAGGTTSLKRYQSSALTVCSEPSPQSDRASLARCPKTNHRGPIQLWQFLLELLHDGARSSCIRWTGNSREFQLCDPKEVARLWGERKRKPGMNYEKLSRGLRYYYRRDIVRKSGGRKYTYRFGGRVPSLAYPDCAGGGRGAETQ
# Summary of the method: as §1
# [17] = molecular target: T11, ELF3 (Homo sapiens, UniProt P78545 1-371); settings: protein: recombinant; tags: N-terminal GST; dsDNA, one strand shown
# T11 sequence: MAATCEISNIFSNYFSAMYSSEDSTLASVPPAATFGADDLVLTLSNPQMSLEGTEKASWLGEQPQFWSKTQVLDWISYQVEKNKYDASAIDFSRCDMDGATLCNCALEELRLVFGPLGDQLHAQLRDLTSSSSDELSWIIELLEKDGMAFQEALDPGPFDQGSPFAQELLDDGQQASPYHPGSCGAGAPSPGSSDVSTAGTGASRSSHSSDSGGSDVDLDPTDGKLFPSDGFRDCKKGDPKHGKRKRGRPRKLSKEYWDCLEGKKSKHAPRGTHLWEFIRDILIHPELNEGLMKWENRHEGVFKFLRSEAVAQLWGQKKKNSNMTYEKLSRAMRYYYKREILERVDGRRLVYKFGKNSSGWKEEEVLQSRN
# Summary of the method: as §1
# [18] = molecular target: CRX (Homo sapiens, UniProt O43186 1-299); settings: protein: recombinant; tags: N-terminal GST; dsDNA, one strand shown
# Summary of the method: as §1
# [19] = molecular target: ETV1 (Homo sapiens, UniProt P50549 1-477); settings: protein: recombinant; tags: N-terminal GST; dsDNA, one strand shown
# Summary of the method: as §1
# Sequence of ETV5 (P41161 whole entry): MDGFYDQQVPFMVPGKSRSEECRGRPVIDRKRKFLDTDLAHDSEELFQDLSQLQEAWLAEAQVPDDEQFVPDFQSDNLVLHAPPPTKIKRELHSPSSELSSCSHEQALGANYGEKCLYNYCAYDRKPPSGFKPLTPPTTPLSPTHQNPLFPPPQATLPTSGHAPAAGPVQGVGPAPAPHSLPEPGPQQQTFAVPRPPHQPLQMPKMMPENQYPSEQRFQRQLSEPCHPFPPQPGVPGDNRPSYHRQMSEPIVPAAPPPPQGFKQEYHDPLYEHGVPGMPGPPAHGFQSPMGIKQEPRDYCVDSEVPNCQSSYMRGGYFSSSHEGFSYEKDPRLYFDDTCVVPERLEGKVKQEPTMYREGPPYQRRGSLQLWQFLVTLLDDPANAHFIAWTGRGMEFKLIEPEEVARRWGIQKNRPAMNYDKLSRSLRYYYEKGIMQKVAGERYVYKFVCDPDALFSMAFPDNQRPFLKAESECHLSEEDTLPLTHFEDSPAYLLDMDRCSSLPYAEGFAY
# Sequence of HSF1 (Q00613 whole entry): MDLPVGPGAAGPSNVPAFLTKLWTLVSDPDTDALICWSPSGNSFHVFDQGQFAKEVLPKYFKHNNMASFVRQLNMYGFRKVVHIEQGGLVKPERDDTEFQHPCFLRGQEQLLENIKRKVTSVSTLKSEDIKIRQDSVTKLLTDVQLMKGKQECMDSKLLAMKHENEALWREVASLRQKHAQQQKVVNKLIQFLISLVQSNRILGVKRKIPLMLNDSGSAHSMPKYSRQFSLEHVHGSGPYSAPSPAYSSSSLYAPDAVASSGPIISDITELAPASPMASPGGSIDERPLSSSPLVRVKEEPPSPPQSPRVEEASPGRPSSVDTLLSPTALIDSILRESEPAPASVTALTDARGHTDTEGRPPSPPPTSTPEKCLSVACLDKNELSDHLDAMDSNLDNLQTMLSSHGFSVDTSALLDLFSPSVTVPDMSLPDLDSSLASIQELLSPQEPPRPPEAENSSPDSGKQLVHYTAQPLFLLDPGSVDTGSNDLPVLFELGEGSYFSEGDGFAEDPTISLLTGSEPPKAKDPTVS
# Sequence of CRX (O43186 whole entry): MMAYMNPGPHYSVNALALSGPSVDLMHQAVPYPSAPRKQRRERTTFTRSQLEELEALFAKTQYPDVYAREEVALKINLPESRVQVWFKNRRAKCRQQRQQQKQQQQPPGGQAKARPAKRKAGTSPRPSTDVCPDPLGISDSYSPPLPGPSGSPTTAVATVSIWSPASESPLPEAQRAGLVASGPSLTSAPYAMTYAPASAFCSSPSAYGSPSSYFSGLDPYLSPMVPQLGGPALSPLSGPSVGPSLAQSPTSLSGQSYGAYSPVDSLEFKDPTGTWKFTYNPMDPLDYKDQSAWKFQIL
# Sequence of ELF4 (Q99607 whole entry): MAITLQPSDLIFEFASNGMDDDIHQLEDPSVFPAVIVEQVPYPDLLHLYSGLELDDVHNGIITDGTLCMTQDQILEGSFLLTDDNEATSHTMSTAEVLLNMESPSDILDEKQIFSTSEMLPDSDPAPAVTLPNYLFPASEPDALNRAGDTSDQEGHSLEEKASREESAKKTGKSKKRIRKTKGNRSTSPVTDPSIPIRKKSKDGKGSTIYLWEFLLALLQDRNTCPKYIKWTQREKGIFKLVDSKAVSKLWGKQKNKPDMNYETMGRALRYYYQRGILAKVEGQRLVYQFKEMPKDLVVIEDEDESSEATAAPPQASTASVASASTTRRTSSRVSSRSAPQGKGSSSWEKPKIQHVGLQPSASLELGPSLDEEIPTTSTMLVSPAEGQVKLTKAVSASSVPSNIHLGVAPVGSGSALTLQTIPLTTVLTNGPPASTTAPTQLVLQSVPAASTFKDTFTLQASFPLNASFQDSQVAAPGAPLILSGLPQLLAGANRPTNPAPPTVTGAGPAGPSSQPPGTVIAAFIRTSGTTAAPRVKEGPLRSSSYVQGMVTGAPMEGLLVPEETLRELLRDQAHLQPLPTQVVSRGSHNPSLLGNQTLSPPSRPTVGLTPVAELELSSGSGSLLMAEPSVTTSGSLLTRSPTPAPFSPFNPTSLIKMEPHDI
# Sequence of ETV1 (P50549 whole entry): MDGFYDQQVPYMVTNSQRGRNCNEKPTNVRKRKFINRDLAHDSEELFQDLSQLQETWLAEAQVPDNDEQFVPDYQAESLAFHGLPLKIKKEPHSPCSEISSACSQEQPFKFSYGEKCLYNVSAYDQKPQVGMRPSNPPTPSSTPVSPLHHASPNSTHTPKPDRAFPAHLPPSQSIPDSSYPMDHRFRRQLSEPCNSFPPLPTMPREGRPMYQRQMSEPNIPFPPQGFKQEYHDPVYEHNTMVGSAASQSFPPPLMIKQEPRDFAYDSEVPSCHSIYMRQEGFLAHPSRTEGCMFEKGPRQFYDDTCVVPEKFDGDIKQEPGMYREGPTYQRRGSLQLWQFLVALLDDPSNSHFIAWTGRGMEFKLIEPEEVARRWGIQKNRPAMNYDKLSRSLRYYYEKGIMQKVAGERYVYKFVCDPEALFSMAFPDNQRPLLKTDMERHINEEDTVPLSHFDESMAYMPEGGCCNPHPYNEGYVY
# Sequence of ELF1 (P32519 whole entry): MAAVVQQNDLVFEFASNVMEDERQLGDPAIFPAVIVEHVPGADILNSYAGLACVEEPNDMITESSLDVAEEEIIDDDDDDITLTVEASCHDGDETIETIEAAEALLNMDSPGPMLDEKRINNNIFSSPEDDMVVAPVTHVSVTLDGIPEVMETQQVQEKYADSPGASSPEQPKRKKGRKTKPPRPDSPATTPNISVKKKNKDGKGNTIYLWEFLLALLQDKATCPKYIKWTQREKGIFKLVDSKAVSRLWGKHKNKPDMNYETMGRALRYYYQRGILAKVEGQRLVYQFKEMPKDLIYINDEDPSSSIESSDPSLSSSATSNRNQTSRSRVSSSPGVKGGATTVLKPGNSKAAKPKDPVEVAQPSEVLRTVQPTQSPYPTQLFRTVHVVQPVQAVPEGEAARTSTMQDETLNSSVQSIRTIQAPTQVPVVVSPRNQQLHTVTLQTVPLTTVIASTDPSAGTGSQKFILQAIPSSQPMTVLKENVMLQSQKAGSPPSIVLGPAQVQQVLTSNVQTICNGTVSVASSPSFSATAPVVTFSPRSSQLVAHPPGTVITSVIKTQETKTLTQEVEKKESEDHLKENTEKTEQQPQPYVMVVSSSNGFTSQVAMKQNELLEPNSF
# Sequence of SPIB (Q01892 whole entry): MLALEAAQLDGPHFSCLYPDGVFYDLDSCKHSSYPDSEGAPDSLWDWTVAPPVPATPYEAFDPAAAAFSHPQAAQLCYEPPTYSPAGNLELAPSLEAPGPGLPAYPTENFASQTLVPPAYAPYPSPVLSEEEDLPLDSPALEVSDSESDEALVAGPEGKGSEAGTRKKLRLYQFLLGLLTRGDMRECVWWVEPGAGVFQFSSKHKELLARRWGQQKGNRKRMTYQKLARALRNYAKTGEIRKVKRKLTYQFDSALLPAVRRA
sequence,measurement,setting,value
GAAATA,binding signal,[1],"1.45 fold enrichment (6-mer frequency, TF over GST control)"
same,binding signal,[2],"1.42 fold enrichment (6-mer frequency, TF over GST control)"
same,binding signal,[3],"1.48 fold enrichment (6-mer frequency, TF over GST control)"
same,binding signal,[4],"1.61 fold enrichment (6-mer frequency, TF over GST control)"
same,binding signal,[5],"1.45 fold enrichment (6-mer frequency, TF over GST control)"
same,binding signal,[6],"1.64 fold enrichment (6-mer frequency, TF over GST control)"
same,binding signal,[7],"1.49 fold enrichment (6-mer frequency, TF over GST control)"
same,binding signal,[8],"1.54 fold enrichment (6-mer frequency, TF over GST control)"
same,binding signal,[9],"1.5 fold enrichment (6-mer frequency, TF over GST control)"
same,binding signal,[10],"1.54 fold enrichment (6-mer frequency, TF over GST control)"
same,binding signal,[11],"1.63 fold enrichment (6-mer frequency, TF over GST control)"
same,binding signal,[12],"1.21 fold enrichment (6-mer frequency, TF over GST control)"
same,binding signal,[13],"1.43 fold enrichment (6-mer frequency, TF over GST control)"
same,binding signal,[14],"1.35 fold enrichment (6-mer frequency, TF over GST control)"
same,binding signal,[15],"1.39 fold enrichment (6-mer frequency, TF over GST control)"
same,binding signal,[16],"1.42 fold enrichment (6-mer frequency, TF over GST control)"
same,binding signal,[17],"1.62 fold enrichment (6-mer frequency, TF over GST control)"
same,binding signal,[18],"1.11 fold enrichment (6-mer frequency, TF over GST control)"
same,binding signal,[19],"1.54 fold enrichment (6-mer frequency, TF over GST control)"
